# The entries come from a sample that favours hits as a whole.
# Pf Dd2 growth = inhibitors of Plasmodium falciparum Dd2 growth. hit rate 4.3% among 120,000. Potency, µM (doses to about 28.9 µM), inactives show at the highest dose activity, negative = inhibition, hits mostly inhibitors. P. falciparum Dd2 growth, SYBR Green, 72 h; active = well fitted inhibition curve with a large enough effect;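 also: plate controls were DMSO vehicle for no effect and reference drug for full effect; nearly all actives have a fitted effect of over 65% in size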
#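 Infected erythrocytes (Dd2, 0.3% parasitemia, 2.5% hematocrit final) are added to compound in RPMI-1640/Albumax II medium, grown 72 h at 37C in low oxygen, then lysed with saponin/Triton-X containing SYBR Green and read by fluorescence.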
# An asterisk follows results filed as active; i = inactive; [ ] = remark or other dose. Potency is read from the fitted curve at half-maximal effect.
SMILES,Pf Dd2 growth
CCn1cc(S(=O)(=O)N2CC(Oc3ccccc3-c3noc(C)n3)C2)cn1,i
CCOc1ccc(-c2cn3c(n2)sc2cc(C(=O)NCCc4ccc(OC)c(OC)c4)ccc23)cc1,3.55µM*
CCCN1CCC2(CCN(C(=O)Nc3ccccc3)CC2)Oc2ccccc21,i
CC(C)(C)C(=O)N1CC[C@@H](CC(=O)O)[C@@H](CCN2CCN(c3ccccc3)CC2)C1,16.6%[44.1 µM]
Cc1ccc(NC(=O)c2oc3ccc(S(=O)(=O)N(C)C4CCCCC4)cc3c2C)c(C)c1,i
CCN1c2cc(C(=O)Nc3cccc(OC(F)(F)F)c3)ccc2C(=O)N2CCCCC21 (stereo unspecified),4.47µM*
O=C(C1CC1)N1CCc2cc(Br)cc(S(=O)(=O)N3CCN(c4cccc(Cl)c4)CC3)c21,-6.8%
COCC(=O)N[C@@H]1CN(Cc2cn(C)nc2C)C[C@H]1CO,-8.1%
Cc1cccc(CN2CCCCCNC(=O)[C@@H]3CCC[C@@H]32)c1,-27.1%
CCOc1ccc(Nc2sc(C(=O)c3cccc(OC)c3)c(N)c2S(=O)(=O)c2ccccc2)cc1,i
CCN1c2cc(C(=O)Nc3ccc(C(N)=O)cc3)ccc2C(=O)N2CCCCC21 (stereo unspecified),i
CC[C@H]1CN(C(=O)C2CC2)CC[C@H]1CC(=O)NC1CC1,47.2%[44.1 µM]
COc1ccccc1OC1(C(=O)O)CCN(C(=O)CC2C=CCC2)CC1 (stereo unspecified),3.4%
Cc1ccc(Cl)cc1N1CCN(C(=O)c2cnn(C(C)(C)C)c2C2CCN(C(=O)OC(C)(C)C)CC2)CC1,7.94µM*
O=C(CSc1nccn1Cc1ccco1)Nc1cc(C(F)(F)F)ccc1Cl,i
CC1=C[C@@H](CN2CCC(C(N)=O)CC2)[C@H](C(C)C)C[C@H]1Cc1nnc(-c2ccncc2)o1,-11.0%[44.1 µM]
N#Cc1ccc(C(=O)NC2CCN(c3cc(-c4ccccc4)[nH]n3)CC2)cc1,i
COc1cc2c(cc1OC)C(CNC(=O)CC(C)C)N(C(=O)NC(C)C)CC2 (stereo unspecified),i
Cc1cc(C(=O)N2CCn3nc(C(O)CO)cc3C2)c2c(C)noc2n1 (stereo unspecified),-17.4%
O=S(=O)(Cc1ccccc1)NCc1cccnc1Oc1ccccc1,-7.3%
COc1ccc(Cn2c3c(c(=O)n2Cc2ccccc2)CCN(Cc2cccc(O)c2)C3)cc1,i
CNC(=O)[C@H]1C[C@H](Oc2ccccc2)CN1C(=O)Nc1cccc(F)c1,-9.3%
c1ccc(-n2cc(CN3CCN(c4nc5ccccc5o4)CC3)nn2)cc1,-13.9%
COc1ccc(N2CC(C(=O)NCCOc3ccccc3)NC2=O)cc1 (stereo unspecified),-8.7%
COc1ccc(OC)c(S(=O)(=O)N2CCC(OC3CCN(C)CC3)CC2)c1,i
SMILES,Pf Dd2 growth
COCCN1C(=O)c2ccccc2C(C(=O)Nc2ccc(F)cc2)C12CCCCC2 (stereo unspecified),-19.2%
Cc1ccc(S(=O)(=O)Nc2ccc(C)n(CC(=O)O)c2=O)cc1,18.5%
CN1C[C@H](NCc2ccc(F)cc2)CCC[C@@H](C(=O)NC2CCOCC2)CC1=O,i
C[S+](=O)([O-])N1Cc2ccccc2CC12CN(C(=O)c1ccccc1F)C2,-21.9%
CCOc1ccc(CC(=O)NC2CCN(c3cc(-c4ccccc4)[nH]n3)CC2)cc1,-5.0%
O=C(C1COc2ccccc2O1)N(Cc1cccnc1)c1nc2c(Cl)cccc2s1 (stereo unspecified),i
O=C(N[C@@H]1CN(C(=O)Nc2cccc(C(F)(F)F)c2)CCC[C@H]1O)c1ccc(OCc2ccccc2)cc1,7.08µM*
COc1ccc(-c2nnc(C[C@@H]3C[C@@H](C(C)C)[C@H](CN4CCN(CCO)CC4)C=C3C)o2)cc1,-33.2%
O=C(O)CCCC(=O)N1Cc2ccccc2CC2(CCCN2Cc2ccccc2)C1 (stereo unspecified),-6.8%
CCCN(C(=O)c1cc2c(=O)oc3ccccc3c2s1)c1cccc(Cl)c1,11.3%
CCOc1ccc(C(=O)N2CCC3(CC2)CC(O)CCO3)cc1 (stereo unspecified),-7.8%
O=C(CC1CCOC2(CCN(C(=O)c3ccccc3)CC2)C1)NC1CC1 (stereo unspecified),41.8%
CC(=O)N1C[C@@H](C(=O)NCc2ccc(F)c(Cl)c2)[C@H](c2nc(C)no2)C1,-11.6%
COC[C@H]1CCCN1C(=O)C[C@@H]1O[C@H](CNC(=O)c2ccccc2)[C@@H](O)[C@H]1O,7.3%[44.1 µM]
O=S1(=O)c2ccccc2N(Cc2ccccc2)c2ccccc21,i
COc1cc(NC(=O)CN2C(=O)NC3(CCC(C)CC3)C2=O)cc(OC)c1 (stereo unspecified),9.2%
COc1cccc(C(=O)N2CCC(CC(=O)NCc3ccccc3)C2)c1OC (stereo unspecified),-13.6%
O=S(=O)(c1cccnc1)N1CC(c2noc(C3CCCN3CC3CC3)n2)C1 (stereo unspecified),6.31µM*
COc1ccc(CCC(=O)N2CCC(Cc3nc(-c4ccc(F)cc4)no3)CC2)cc1,-22.6%
Cc1c(CN2CCCC(CNC(=O)c3cccc4ccccc34)C2)[nH]c2ccccc12 (stereo unspecified),11.2µM*
COc1ccccc1CNC(=O)c1ccc2c(c1)N(Cc1ccc(C)cc1)CCS2,10µM*
CN1CCN(C(=O)c2ccc3c(c2)N(Cc2ccc(C(F)(F)F)cc2)C(=O)c2ccccc2S3)CC1,0.398µM*
CN(C)C[C@H]1O[C@H](Cc2cc(CN3CCOCC3)on2)CC[C@@H]1O,0.9%[44.1 µM]
Cc1c(/C=C(\C#N)C(=O)Nc2cccc(Cl)c2)c2ccccc2n1Cc1ccccc1Cl,3.16µM*
COc1ccc(C(=O)N2CCC(c3nc4ccccc4s3)CC2)cc1Cl,94.0%
SMILES,Pf Dd2 growth
C[S+](=O)([O-])N1Cc2ccccc2CC2(CCN(CC3CCCCC3)CC2)C1,-21.4%
Cc1cn(CCn2ccnc2-c2cccc(C(C)N(C)C)c2)nn1 (stereo unspecified),-1.1%
Cc1cnc(C(=O)N2CCCN(S(C)(=O)=O)c3ccccc32)cn1,12.6%
CCCNC(=O)N1C[C@@H](Oc2ccccc2)C[C@@H]1C(=O)NCCOC,0.4%
Cn1nnnc1C1CCCN(C(=O)CCC2CCCC2)C1 (stereo unspecified),8.9%
COc1ccc(Cl)cc1NC(=O)c1c(NCc2cccnc2)sc2c1CCCC2,11.2µM*
CS(=O)(=O)N1Cc2ccccc2CC2(CCCN2Cc2cccnc2)C1 (stereo unspecified),-7.7%
COc1cccc(CNC(=O)C2Cn3cccc3C(=O)N2Cc2ccccc2)c1 (stereo unspecified),-17.9%
C=CCn1cc2c3c(cccc31)[C@H](CC(C)C)N[C@H](C(=O)NCCN1CCOCC1)C2,i
COc1ccccc1Cn1c(-c2ccc(Cl)cc2)nc(C)c(CCO)c1=O,-8.1%
COCCNc1cc(-c2noc([C@@H]3CCCN3Cc3ccccn3)n2)ccn1,-13.5%[44.1 µM]
Cc1nn2c(c1-c1ccccc1[S+](C)(=O)[O-])N(C(=O)c1cccc(O)c1)CCC2,14.2%[44.1 µM]
COc1ccccc1NC(=O)C1=C(C)Nc2ncnn2C1c1ccccc1C(=O)O (stereo unspecified),1.26µM*
O=C(c1ccccc1)N1CCC(Oc2nccnc2N2CCOCC2)C1 (stereo unspecified),-0.7%
O=C1COc2ccc(-c3cccnc3)nc2CN1Cc1ccc(C(F)(F)F)cc1,-25.0%[44.1 µM]
O=C(c1ccccc1)N1CCN(CCc2ccccn2)CC1,25.8%
COc1cccc(CN2CCCC(C(=O)NCc3ccccc3)CCNC(=O)CC2)c1 (stereo unspecified),6.31µM*
CCC(NCc1c(C(=O)N2CCCCCC2)nc2cc(C)ccn12)c1ccc(C)cc1 (stereo unspecified),10µM*

# High-throughput results from PubChem.
